A selection: hits, their analogues and other compounds. The true share with any hit is near 0.91%.
APE1 inh: inhibitors of human APE1 endonuclease; P27695; recombinant APE1, TAMRA/BHQ-2 abasic DNA cleavage fluorescence; Potency, µM (highest dose often 65.8 µM), for the others: top-dose activity change, negative = inhibition, usual class: inhibitors; 0.35% of 350,000 active;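 further: plate controls were vehicle for no effect and reference inhibitor for full effect; nearly all actives have a fitted effect of over 55% in size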
Target sequence (P27695 whole entry, looked up): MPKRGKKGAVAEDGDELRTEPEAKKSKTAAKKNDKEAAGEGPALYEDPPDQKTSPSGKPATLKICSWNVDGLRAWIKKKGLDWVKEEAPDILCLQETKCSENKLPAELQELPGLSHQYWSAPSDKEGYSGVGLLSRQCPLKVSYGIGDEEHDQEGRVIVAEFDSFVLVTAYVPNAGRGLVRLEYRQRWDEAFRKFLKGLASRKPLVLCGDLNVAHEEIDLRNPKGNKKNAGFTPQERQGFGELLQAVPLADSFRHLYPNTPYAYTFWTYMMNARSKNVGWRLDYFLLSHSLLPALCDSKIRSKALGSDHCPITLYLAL
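Measures dequenching upon AP-site incision of a 5'-TAMRA/3'-BHQ-2 THF-containing duplex, 50 nM; human APE1 0.75 nM after 15 min room-temperature exposure to compound; kinetic three-point read at one-minute spacing.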
RECQ1 inh-1: RECQ1 (human) helicase inhibition; Potency, µM (doses to about 57.3 µM), inactives show at the highest dose activity, negative = inhibition, usual class: inhibitors; RECQ1 DNA unwinding, red fluorescence kinetic read; 0.54% of 240,000 active; P46063;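 further: plate controls were vehicle for no effect and no enzyme for full effect; nearly all actives have a fitted effect of over 30% in size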
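RECQ1T1 50 nM; forked duplex (20 bp + 30-nt ss tails) 200 nM, ATP 2 mM final; pH 8.0, 2 mM MgCl2, 2.5 ug/ml poly(dI-dC); 15 min compound preincubation; discontinuous kinetic read over 2 h at RT.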
TRb SRC2 PPI: disrupts binding of human TR beta to SRC2 | TRbeta-SRC2 peptide binding, fluorescence polarization; receptor liganded with 1 µM T3 | Potency, µM (doses to about 106 µM), for inactives: at the highest dose activity change, negative = inhibition, usual class: inhibitors | 0.065% of 280,000 active;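 further: plate controls were bound peptide for no effect and peptide without receptor for full effect; nearly all actives have a fitted effect of over 50% in size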
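Each compound concentration gave % activity, normalized to unbound and bound Texas Red SRC2 controls, from polarization read after 5 hr ambient incubation with T3-loaded human TRb LBD.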
BLM helicase inh: Bloom syndrome helicase (human) inhibition. P54132. recombinant BLM DNA unwinding, fluorescence dequenching. Potency, µM (series often up to 56.1 µM), inactives show top-dose activity change, negative = inhibition, usual class: inhibitors. 0.2% of 350,000 active. AID 2528;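 further: plate controls were vehicle for no effect and no enzyme for full effect; nearly all actives have a fitted effect of over 35% in size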
WRN helicase inh: blocks human WRN helicase; Q14191; 0.46% of 360,000 active; WRN helicase unwinding, fluorescent forked duplex, kinetic; Potency, µM (top dose mostly 114 µM), inactives show at the highest dose activity change, negative = inhibition, most hits filed as inhibitors; AID 651768; further: nearly all actives have a fitted effect of over 55% in size
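Screening of the MLSMR collection measured strand separation of a quenched forked DNA duplex (100 nM) by 20 nM WRN with 2 mM ATP, all final. Compounds were preincubated with enzyme 15 min at room temperature.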
TexasRed fluor: alters Texas Red total fluorescence, flagging assay interference | Potency, µM (doses to about 106 µM), inactives show top-dose fluorescence change, negative = quenching | 0.29% of 280,000 active | TRb/SRC2 Texas Red total fluorescence interference; active means well fitted curve in either direction with a large enough effect; inconclusive means small, poorly fitted or top-dose-only effect
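Flags fluorescent or light-absorbing compounds by total fluorescence, S + 2P, at 555 nm excitation and 632 nm emission. Mixture: 20 nM Texas Red SRC2 peptide, 0.6 uM human TRb LBD, 1 uM T3, 5% DMSO; compound exposure 5 h at ambient temperature.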
RECQ1 inh conf: confirmation of human RECQ1 helicase inhibitors | shares compounds with RECQ1 inh-1 | RECQ1 helicase DNA unwinding, fluorescence | Potency, µM (series often up to 229 µM), for inactives: at the highest dose activity change, negative = inhibition, actives largely listed as inhibitors | 28% of 610 active | AID 2708; further: nearly all actives have a fitted effect of over 45% in size
RECQ1 ADP FP: displaces ADP in a fluorescence polarization counter-screen for RECQ1 hits; shares compounds with RECQ1 inh-1; ADP fluorescence polarization displacement counterscreen; Potency, µM (doses to about 228 µM), for inactives: at the top dose activity change, negative = inhibition, usual class: inhibitors; 27% of 530 active; AID 2711; further: nearly all actives have a fitted effect of over 45% in size
RECQ1 inh-2: RECQ1 helicase inhibition confirmed, round 2 | shares compounds with RECQ1 inh-1 | recombinant RECQ1 DNA unwinding, red fluorescence | Potency, µM (doses to about 119 µM), for the others: at the top dose activity, negative = inhibition, most hits filed as inhibitors | 15% of 1,100 active | AID 504841; further: nearly all actives have a fitted effect of over 50% in size
Active calls of the source: *; i = inactive; ? = inconclusive; / = no result given; [ ] = remark or other dose. Unless noted, the call rests on the fitted dose curve; in most records, active means well fitted curve in the direction sought with a large enough effect; inconclusive means small, poorly fitted or top-dose-only effect, or another doubt; inactive means no such curve, though single readings can be large; an effect the other way counts as inactive or inconclusive. Unless noted, on the % scale 0 is the no-effect control and ±100 the full control effect; potency means the concentration at half of the fitted maximal effect.

SMILES	APE1 inh	RECQ1 inh-1	TRb SRC2 PPI	BLM helicase inh	WRN helicase inh	TexasRed fluor	RECQ1 inh-2	others
Cc1ccc(C2=CC(C)(c3ccc(C)cc3)Nc3nc(C(F)(F)F)nn32)cc1 (stereo unspecified)	13%	?	-4%	-4%	-21%[57.1 µM]	2%	-15%
CSc1nnc(-c2ccco2)c(-c2ccco2)n1	?	?	0%	?	?	-12%	-29%
CN1C(=O)S/C(=C\c2ccccc2OCc2ccc(C(=O)O)cc2)C1=O	11%	-7%	6%	-6%	-12%	-2%	/
CCCCN(C(=O)Cn1ncc(Cl)c(Cl)c1=O)c1c(N)n(CC(C)C)c(=O)[nH]c1=O	-5%	28µM*	-2%	-18%	-34%	-1%	?
COc1ccc(NC(=O)CSc2nc3ccsc3c(=O)n2CCCCCC(=O)O)cc1	-1%	-1%	2%	3%	-12%	1%	/	RECQ1 inh conf=?;RECQ1 ADP FP=13%
CCOc1cccc(=O)c2c(C)n(-c3ccc(C(=O)O)cc3)c(C)c12	?	?	-1%	33%	?	-2%	?
COCCCNC(=O)c1ccc([N+](=O)[O-])cc1	13%	-27%	6%	-1%	-1%	-3%	/
CC(C)CCCCOC(=O)c1ccccc1C(=O)OCCCCC(C)C	/	/	1%[201 µM]	/	/	-3%[201 µM]	/
CC(C)=CCC/C(C)=C\CO	/	/	6%[201 µM]	/	/	1%[201 µM]	/
CN(C)c1nc(=O)n(C2CCC(O)CC2)c(=O)n1C (stereo unspecified)	/	/	0%[201 µM]	/	/	0%[201 µM]	/
CCNc1ccc(Br)cc(C(=O)/C=C/c2ccc3c(c2)OCO3)c1=O	?	?	-6%	-25%	?	-18%	?
Cc1ccc(NC(=O)c2cc(S(=O)(=O)NCCc3ccccc3)ccc2F)cc1Cl	-5%	?	2%	-10%	-23%[57.1 µM]	-10%	-19%
O=C(c1ccco1)N1CCN(C(=O)c2cc(-c3ccncc3)nc3ccc(Br)cc23)CC1	/	/	/	/	-13%	/	/
O=C(O)CC/C(=C\c1ccc(N2CCCC2)c([N+](=O)[O-])c1)c1nc2ccccc2s1	?	?	9%	?	?	-3%	?
COc1ccc(C(CC(=O)N2CCCC2)c2c(OC)cc(OC)c3ccc(=O)oc23)cc1 (stereo unspecified)	-8%	5%	2%	1%	-5%	0%	/
Cc1ccc(OCc2ccc(C(=O)Nc3ccc(C(N)=O)cc3)o2)c([N+](=O)[O-])c1	-4%	?	13%	-1%	-17%[11.6 µM]	-1%	?
CN(C)C(=O)c1ccc(NC(=O)COC(=O)C2(c3ccccc3)CCCC2)cc1	14%	/	/	/	-10%	/	/
COc1ccccc1-c1nnc2n1N=C(c1ccc(O)c(O)c1)CS2	?	32µM*	-6%	-15%	22µM*	-9%	?
O=C(N/N=C/c1ccccc1C(=O)O)c1ccc(COc2cccc3cccnc23)cc1	-2%	-10%	-3%	-6%	2%[11.6 µM]	-1%	/	RECQ1 inh conf=-11%;RECQ1 ADP FP=-8%
Cc1ccc(C(=O)CSc2nnnn2Cc2ccccc2)cc1C	5%	?	-1%	-8%	-9%	-2%	-2%
CCOC(=O)c1ccc(CC(=O)c2oc3cc(O)ccc3c2C)o1	-3%	-4%	0%	-14%	-16%[57.1 µM]	-2%	/
COc1cccc(NC(=O)CC2S/C(=N\S(=O)(=O)c3ccccc3)N(c3ccccc3)C2=O)c1 (stereo unspecified)	11%	40µM*	-6%[53 µM]	-5%	-15%	-1%[53 µM]	-9%
O=C(/C=C/c1ccco1)NC(=S)Nc1ccc(Cl)cn1	?	25µM*	18%	-10%	-35%	?	-22%
O=C(O)CCCCCn1c(SCC(=O)Nc2ccc(F)cc2)nc2ccsc2c1=O	-3%	i	4%	-1%	-15%	-2%	/	RECQ1 inh conf=5%;RECQ1 ADP FP=-4%
CC1=[N+](C)N(c2ccccc2)C(=O)C1N=C/C=C/c1ccccc1 (stereo unspecified)	?	-6%	-4%	-1%	-1%	-3%	/
SMILES	APE1 inh	RECQ1 inh-1	TRb SRC2 PPI	BLM helicase inh	WRN helicase inh	TexasRed fluor	RECQ1 inh-2	others
Cc1cc(C(=O)O)sc1C(N)C(=O)O (stereo unspecified)	-7%	-3%	1%	-3%	/	-1%	/
Cn1cnnc1Sc1ccc(/C=C(\CC(=O)O)c2nc3ccccc3s2)cc1[N+](=O)[O-]	-2%	-5%	7%	-7%	?	1%	/	RECQ1 inh conf=-10%;RECQ1 ADP FP=-11%
CCNc1ccc(Br)cc(C(=O)/C=C/c2ccc(Cl)cc2)c1=O	2%	32µM*	-8%	-20%	-15%[11.6 µM]	-7%	-29%
Cc1ccc(Nc2nc(N3CCOCC3)nc(N3CCOCC3)n2)cc1	0%	-6%	-11%	-5%	-2%	-2%	/
Cn1nnc(NC(=O)c2ccc(C(C)(C)C)cc2)n1	12%	20µM*	-18%	0%	5%	-3%	-7%
COC(=O)[C@H](C)NC(=O)c1cc2c(cn1)[nH]c1ccccc12	-11%	/	/	1%	?	/	/
COc1ccc(NC(=O)c2ccc3c(SCC(=O)O)c4c(nc3c2)CCCC4)c(OC)c1	?	?	3%	-29%	-9%[11.6 µM]	-28%	-6%
COc1cc(/C=C2\Oc3cc(O)ccc3C2=O)ccc1O	-7%	?	2%	-9%	?	-14%	79µM*
CC(C)[C@H](NS(=O)(=O)c1ccc2c(c1)OCCO2)C(=O)OCC(=O)Nc1cc(Cl)ccc1Cl	10%	50µM*	1%	-6%	-26%	3%	-16%
COc1cccc2c1C(=O)c1c(O)c3c(c(O)c1C2=O)C[C@](O)(C(=O)CO)C[C@H]3O[C@@H]1C[C@H](N)[C@H](O)[C@H](C)O1	11µM*	8.9µM*	14µM*	?	/	16µM*[fluorescent]	/	RECQ1 inh conf=63µM*;RECQ1 ADP FP=1.1µM*
CC1(C(=O)Nc2ccc3c(c2)OCCO3)CC1(Cl)Cl (stereo unspecified)	28%	/	/	-4%	3%	/	/
O=C(O)c1cc(N(Cc2ccccc2O)Cc2ccccc2O)ccc1O	?	?	-7%	-10%	/	2%	?

Compound activity: PubChem BioAssay, National Center for Advancing Translational Sciences (NCATS)
